From PubChem BioAssay AID624156 (Broad Institute, 2012)
Screen size: about 46,000 compounds; about 900 (2%) were called active. About 1% were inconclusive and are not listed. The list comes from a sample in which actives are over-represented; it also holds similar structures and randomly drawn compounds. A number with no mark means an inactive call. No stated cut-off is given here; in the data, active means ROS induction above about 79% (passing the limit was not always enough); inconclusive means no clear call, values can overlap the other calls.

test: ROS inducers in U2OS cancer cells, primary screen, cell-based, H2DCF-DA fluorescence (AID 624156); settings: at 10 µM, active compounds read high;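 further: 0% = DMSO vehicle median and 100% = reference compound median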

Question: Which ROS induction (% of piperlongumine) does the source give for `O=C1CSc2ccccc2N1Cc1ccc(Cl)cc1` here?
Answer: Its ROS induction (% of piperlongumine) is 2.65%.

Question: Which ROS induction (% of piperlongumine) does the source give for `Cc1c(S(=O)(=O)Nc2ccc(Cl)cc2)sc2ccc(Cl)cc12` here?
Answer: The ROS induction (% of piperlongumine) was -12.9%.

Question: With `COCc1cc(C)nc2sc(C(N)=O)c(N)c12` as the compound, how does the ROS induction (% of piperlongumine) read?
Answer: The ROS induction (% of piperlongumine) was 10.2%.

Question: Which ROS induction (% of piperlongumine) does the source give for `C=CCN(C(=O)Cc1ccc(OC)cc1)c1nnc(-c2ccc(Cl)cc2)s1` here?
Answer: Its ROS induction (% of piperlongumine) is -4.96%.

Question: Which ROS induction (% of piperlongumine) does the source give for `C[C@@H]1CN([C@H](C)CO)C(=O)Cc2cc(NS(=O)(=O)c3cccs3)ccc2O[C@@H]1CN(C)Cc1ccc(C(=O)O)cc1` here?
Answer: The ROS induction (% of piperlongumine) was 11.6%.

Question: With `NC(=O)N1CCc2ccccc21` as the compound, how does the ROS induction (% of piperlongumine) read?
Answer: Its ROS induction (% of piperlongumine) is 6.65%.

Question: For `c1ccc(Nc2ncnc3sc(-c4ccccc4)cc23)cc1`, which ROS induction (% of piperlongumine) is on record?
Answer: The ROS induction (% of piperlongumine) was 130% (active).

Question: With `CC(C)NC(=O)c1ccc2c(c1)N(Cc1ccccc1)C(=O)CS2` as the compound, how does the ROS induction (% of piperlongumine) read?
Answer: Its ROS induction (% of piperlongumine) is -7.88%.

Question: For `CCCC(O)C#Cc1cnc2c(c1)C(=O)N([C@H](C)CO)C[C@H](C)[C@H](CN(C)S(=O)(=O)c1ccc(C#N)cc1)O2` (some centres undefined), which ROS induction (% of piperlongumine) is on record?
Answer: The ROS induction (% of piperlongumine) was -0.235%.

Question: For `COc1ccc(CNCC2(c3ccccc3)CCCC2)cc1`, which ROS induction (% of piperlongumine) is on record?
Answer: The ROS induction (% of piperlongumine) was 4.91%.

Question: Which ROS induction (% of piperlongumine) does the source give for `COc1ccc(/C=C(/NC(=O)c2ccccc2)C(=O)N2CC3(C)CC2CC(C)(C)C3)cc1` (centres undefined) here?
Answer: The ROS induction (% of piperlongumine) was 1.8%.

Question: Which ROS induction (% of piperlongumine) does the source give for `C[C@@H]1CN([C@H](C)CO)C(=O)c2cc(NC(=O)Nc3ccccc3)ccc2O[C@H]1CN(C)S(=O)(=O)c1ccc(F)cc1` here?
Answer: Its ROS induction (% of piperlongumine) is 9.94%.

Question: For `O=C(Nc1ccccc1)Nc1ccccc1C(=O)N1CCOCC1`, which ROS induction (% of piperlongumine) is on record?
Answer: Its ROS induction (% of piperlongumine) is -0.785%.

Question: Which ROS induction (% of piperlongumine) does the source give for `C[C@@H]1CCCCO[C@@H](CN(C)S(=O)(=O)c2cccs2)[C@@H](C)CN([C@H](C)CO)C(=O)c2cc(NC(=O)Nc3ccc4c(c3)OCO4)ccc2O1` here?
Answer: The ROS induction (% of piperlongumine) was 91.3% (active).

Question: Which ROS induction (% of piperlongumine) does the source give for `C[C@H]1CN([C@@H](C)CO)C(=O)c2cccc(NS(=O)(=O)c3ccc(Cl)cc3)c2O[C@@H]1CN(C)Cc1ccc(Oc2ccccc2)cc1` here?
Answer: The ROS induction (% of piperlongumine) was 23.2%.

Question: For `CCCN(c1ccccc1OC)S(=O)(=O)c1cc(Br)cnc1N`, which ROS induction (% of piperlongumine) is on record?
Answer: Its ROS induction (% of piperlongumine) is 1.12%.

Question: Which ROS induction (% of piperlongumine) does the source give for `CC1CCC(NC(=O)c2ccccc2C(=O)O)CC1` (centres undefined) here?
Answer: Its ROS induction (% of piperlongumine) is -7.64%.

Question: With `Cc1cccc(N2CCN(C(=O)CCn3c(=S)[nH]c4cc5c(cc4c3=O)OCO5)CC2)c1C` as the compound, how does the ROS induction (% of piperlongumine) read?
Answer: The ROS induction (% of piperlongumine) was 8.61%.

Question: Which ROS induction (% of piperlongumine) does the source give for `NC(=O)c1c(NC(=O)c2cnn3c(C(F)F)cc(-c4ccccc4)nc23)sc2c1CCCC2` here?
Answer: The ROS induction (% of piperlongumine) was 12.4%.

Question: Which ROS induction (% of piperlongumine) does the source give for `CCC(C(=O)Nc1ccc(OC)c(OC)c1)n1c(C)c2cnn(-c3ccccc3)c(=O)c2c1C` (centres undefined) here?
Answer: The ROS induction (% of piperlongumine) was 6.12%.

Question: For `CC[N+]1=C(C)C(C)(C)c2cc(-c3ccccc3)ccc21`, which ROS induction (% of piperlongumine) is on record?
Answer: Its ROS induction (% of piperlongumine) is 52.6%.

Question: Which ROS induction (% of piperlongumine) does the source give for `COC(=O)c1c(C)n(CCNc2ccc([N+](=O)[O-])cc2)c2ccc(O)cc12` here?
Answer: Its ROS induction (% of piperlongumine) is 98.5% (active).

Question: For `COc1ccc(CCNC(=O)c2cc3ccccc3c(=O)o2)cc1OC`, which ROS induction (% of piperlongumine) is on record?
Answer: Its ROS induction (% of piperlongumine) is 19.8%.

Question: Which ROS induction (% of piperlongumine) does the source give for `COc1ccc(C#Cc2ccc3c(c2)[C@]2(C(=O)N3)[C@H](c3ccccc3OCCO)N3[C@H](c4ccccc4)[C@H](c4ccccc4)OC(=O)[C@H]3[C@@H]2C(=O)N2CCCCCCC2)cc1` here?
Answer: Its ROS induction (% of piperlongumine) is -14.4%.

Question: For `N#CC(C(=O)Nc1cccc(C(F)(F)F)c1)=C1CCCCCC1`, which ROS induction (% of piperlongumine) is on record?
Answer: The ROS induction (% of piperlongumine) was 14.7%.

Question: With `CN1CCN(CC(O)COc2ccc3ccccc3c2)CC1` (centres undefined) as the compound, how does the ROS induction (% of piperlongumine) read?
Answer: Its ROS induction (% of piperlongumine) is -2.48%.

Question: Which ROS induction (% of piperlongumine) does the source give for `Cc1ccc(S(=O)(=O)N(CC(=O)Nc2ccc3c(c2)OCCO3)C2CCCCC2)cc1` here?
Answer: The ROS induction (% of piperlongumine) was 7.86%.

Question: For `Cc1nnc(SCc2cc(=O)[nH]c(N3CCN(Cc4ccccc4)CC3)n2)s1`, which ROS induction (% of piperlongumine) is on record?
Answer: Its ROS induction (% of piperlongumine) is -2.67%.

Question: With `Cc1cccc(NC(=S)N2CCn3cccc3C2c2cccs2)c1` (centres undefined) as the compound, how does the ROS induction (% of piperlongumine) read?
Answer: Its ROS induction (% of piperlongumine) is -3.68%.

Question: For `COCCOC(=O)N1C(=O)[C@@]2(c3cc(C#CCC(C(=O)OC)C(=O)OC)ccc31)[C@H](c1ccc(OCCO)cc1)N1[C@H](c3ccccc3)[C@H](c3ccccc3)OC(=O)[C@H]1[C@@H]2C(N)=O`, which ROS induction (% of piperlongumine) is on record?
Answer: Its ROS induction (% of piperlongumine) is 166% (active).

Question: For `CCOC(=O)c1c(C)nn(-c2ncccc2NC(=O)CCC(=O)O)c1C`, which ROS induction (% of piperlongumine) is on record?
Answer: Its ROS induction (% of piperlongumine) is -11.2%.

Question: Which ROS induction (% of piperlongumine) does the source give for `CCOC(=O)c1nnn2c1nc(N1CCN(c3ccccc3)CC1)c1ccccc12` here?
Answer: The ROS induction (% of piperlongumine) was 155% (active).

Question: For `CC(C)CC(C(=O)O)N1C(=O)c2ccccc2C1=O` (centres undefined), which ROS induction (% of piperlongumine) is on record?
Answer: The ROS induction (% of piperlongumine) was -9.51%.

Question: Which ROS induction (% of piperlongumine) does the source give for `Cc1cc(C(=O)Nc2cccc3c2O[C@@H](CN(C)Cc2ccc(C(=O)Nc4ccccc4N)cc2)[C@H](C)CN([C@@H](C)CO)C3=O)n(C)n1` here?
Answer: Its ROS induction (% of piperlongumine) is 29%.

Question: Which ROS induction (% of piperlongumine) does the source give for `Nc1ncnc2nc(N3CCCCC3)[nH]c12` here?
Answer: Its ROS induction (% of piperlongumine) is -11.8%.

Question: With `Brc1ccc(/C=N/n2cnnc2SCc2ccccc2)cc1` as the compound, how does the ROS induction (% of piperlongumine) read?
Answer: The ROS induction (% of piperlongumine) was 2.37%.

Question: Which ROS induction (% of piperlongumine) does the source give for `C[C@H](CO)N1C[C@H](C)[C@H](CN(C)C(=O)NC2CCCC2)Oc2ncc(-c3ccc(F)cc3)cc2C1=O` here?
Answer: The ROS induction (% of piperlongumine) was 14.3%.

Question: Which ROS induction (% of piperlongumine) does the source give for `Cc1ccc2nc(C)c3c(c2c1)N(c1ccccc1)CC3` here?
Answer: The ROS induction (% of piperlongumine) was 50.9%.

Question: For `O=C(CSc1nc2c(sc3ccccc32)c(=O)n1Cc1ccccc1)NCCC1=CCCCC1`, which ROS induction (% of piperlongumine) is on record?
Answer: Its ROS induction (% of piperlongumine) is -2.88%.

Question: Which ROS induction (% of piperlongumine) does the source give for `COCCOC(=O)N1C(=O)[C@@]2(c3cc(C#CCNC(N)=O)ccc31)[C@H](C(=O)N1CCN(c3ncccn3)CC1)[C@H]1C(=O)O[C@H](c3ccccc3)[C@H](c3ccccc3)N1[C@@H]2c1ccccc1OCCO` here?
Answer: The ROS induction (% of piperlongumine) was 19.5%.

Question: For `COc1ccc(NC(=S)NCC(c2ccccc2)c2c[nH]c3ccccc23)cc1` (centres undefined), which ROS induction (% of piperlongumine) is on record?
Answer: The ROS induction (% of piperlongumine) was 4.82%.

Question: For `O=C(NCc1cccnc1)c1cnn2c(C(F)F)cc(-c3ccccc3)nc12`, which ROS induction (% of piperlongumine) is on record?
Answer: Its ROS induction (% of piperlongumine) is 170% (active).

Question: Which ROS induction (% of piperlongumine) does the source give for `CC(C)c1ccc(N2C(=O)CSCC2(C(=O)NC2CCCCC2)c2ccc(Cl)cc2)cc1` (centres undefined) here?
Answer: Its ROS induction (% of piperlongumine) is -3.88%.

Question: With `Cc1noc(C)c1NC(=O)Nc1ccc2c(c1)C(=O)N([C@H](C)CO)C[C@@H](C)[C@H](CN(C)Cc1ccncc1)O2` as the compound, how does the ROS induction (% of piperlongumine) read?
Answer: The ROS induction (% of piperlongumine) was -4.05%.

Question: With `N#CCC(=O)N(Cc1ccccc1)C(=O)Nc1cccc(F)c1` as the compound, how does the ROS induction (% of piperlongumine) read?
Answer: Its ROS induction (% of piperlongumine) is -15.5%.

Question: For `COc1ccc(OC)c(NC(=O)CSc2n[nH]c(-c3ccncc3)n2)c1`, which ROS induction (% of piperlongumine) is on record?
Answer: Its ROS induction (% of piperlongumine) is 148% (active).

Question: For `Cn1c(=O)c2c(nc(SCC(=O)NC(C)(C)C)n2Cc2ccccc2F)n(C)c1=O`, which ROS induction (% of piperlongumine) is on record?
Answer: The ROS induction (% of piperlongumine) was 0.779%.

Question: Which ROS induction (% of piperlongumine) does the source give for `COC(=O)[C@]1(Cc2ccccc2CN=[N+]=[N-])N=C(c2ccc(OCCCO)cc2)O[C@@H]1c1ccccc1CN=[N+]=[N-]` here?
Answer: Its ROS induction (% of piperlongumine) is 86.1% (active).

Question: Which ROS induction (% of piperlongumine) does the source give for `CCc1cccc(NS(=O)(=O)c2cc(Br)cc3c2N(C(=O)C2CC2)CC3)c1` here?
Answer: The ROS induction (% of piperlongumine) was 31.7%.
